Most compounds without a hit are left out; they make up all but 0.51% or so of the library.
E coli growth-1 – E. coli V3065 growth inhibition, primary screen, counter-screen for AddAB inhibitor project, absorbance, OD600 | 18 h | inhibition, % at 11.9 µM | hit rate 0.27% among 330,000 | AID 449728, 2010;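 active = inhibition above the campaign's mean inhibition across all tested compounds plus 3 SD, cut at about 9.9% in these data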;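 note: uninfected addAB+ strain grown without phage in ampicillin broth; 0% = DMSO wells and 100% = ciprofloxacin 0.95 µg/ml wells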
AddAB inh – growth inhibition of E. coli expressing H. pylori AddAB, primary screen, AddAB inhibitor project, absorbance; inhibition, % at 11.9 µM; hit rate 0.29% among 330,000; AID 435030, 2010; in the data active = inhibition above about 12%;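 note: 0% = vehicle wells of infected cells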
E coli growth-2 – E. coli growth inhibition, primary screen, OD600; Escherichia coli growth, 23 h; active compounds read low; OD600 absorbance (concentration not given with the values); hit rate 0.21% among 330,000;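 active = OD600 absorbance below the run mean of sample wells minus 3.6 SD, in any replicate, cut at about 0.56 in these data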
phage Ecoli inh – growth loss of phage-infected E. coli, primary screen, RecBCD inhibitor project, absorbance, with phage, HTS; inhibition, % at 11.9 µM; hit rate 0.26% among 360,000; AID 651602, 2012; in the data active = inhibition above about 11%
Tat export inh – E. coli Tat export inhibitors, primary screen, MC4100, TorA-mCherry reporter, fluorescence, single point; inhibition, % at 10 µM; hit rate 0.036% among 340,000; AID 488895, 2010;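 active = mean replicate inhibition at least 50% and at least half of replicates individually reaching 50%; inconclusive = only one of the two criteria met; inactive = neither criterion met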;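 note: exported cargo escapes ClpAP degradation while cytoplasmic cargo is degraded and loses fluorescence; 0% = median of neutral control wells and 100% = median of NaSCN control wells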
AddAB conf – growth loss of phage-infected E. coli expressing H. pylori AddAB, confirmation, AddAB inhibitor project, absorbance, E. coli V3065, T4 phage, triplicate; OD; T4 phage with gene 2 nonsense mutations; shares compounds with AddAB inh; hit rate 64% among 880; inhibition, % at 11.9 µM;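 active = mean inhibition above a set limit taken from the earlier primary screen, cut at about 13% in these data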;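 note: higher means less bacterial growth since AddAB block lets phage replicate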
RecBCD counter – growth loss of RecBCD+ E. coli with mutant T4 phage, counter-screen for AddAB inhibitor project, absorbance, V66 E. coli; hit rate 73% among 880; inhibition, % at 11.9 µM; AID 488955, 2010; shares compounds with AddAB inh; OD growth;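 active = mean inhibition above the mean of solvent-only control wells plus 3 SD, cut at about 4% in these data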;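 note: optical density read after an 18 h incubation at 37 °C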
bact viab count – bacterial viability inhibition counter-screen, confirmation, counter-screen for AddAB inhibitor project, absorbance; absorbance (AddAB counterscreen); hit rate 35% among 880; shares compounds with AddAB inh; AID 488956, 2010; inhibition, % at 11.9 µM; in the data active = inhibition above about 25%
RecBCD conf – growth loss of phage-infected RecBCD+ E. coli, confirmation, RecBCD inhibitor project, absorbance, E. coli V66, T4 gene 2 phage | shares compounds with phage Ecoli inh | E. coli V66 + T4 2- phage, growth OD | inhibition, % at 11.9 µM | hit rate 45% among 890;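 active = mean inhibition over triplicates exceeding the hit threshold derived in the original primary screen, cut at about 11% in these data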
Ecoli viability – E. coli viability inhibition, counter-screen for RecBCD inhibitor project, absorbance, high throughput; inhibition, % at 11.9 µM; hit rate 29% among 890; absorbance (OD) growth; AID 651983, 2013; shares compounds with phage Ecoli inh; in the data active = inhibition above about 20%;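 note: E. coli strain V66 grown with compound alone and no phage infection; 0% = bacteria with DMSO vehicle only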
AddAB counter – growth loss of phage-infected AddAB-carrying E. coli, confirmation, counter-screen for RecBCD inhibitor project, absorbance, E. coli V3065, T4 phage; shares compounds with phage Ecoli inh; E. coli expressing H. pylori AddAB + T4 phage, OD growth; gene 2 mutant T4, recBCD-deleted host; inhibition, % at 11.9 µM; hit rate 45% among 890; AID 651984, 2013;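 active = mean inhibition above the solvent-only control wells' mean plus 3 SD, cut at about 22% in these data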;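 note: higher means less bacterial growth from phage killing when AddAB is blocked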
Active calls of the source: *; u = inconclusive; x = not tested or not shown.

SMILES | E coli growth-1 | AddAB inh | E coli growth-2 | phage Ecoli inh | Tat export inh | RecBCD conf | Ecoli viability | AddAB counter | others
O=C(Nc1cccc(Cl)c1)c1cccc(Oc2ccc([N+](=O)[O-])cc2Cl)c1 | 2 | 2 | 0.72 | 4 | -2 | x | x | x
CC(C)(C)OC(=O)NC(C=Cc1ccccc1)C(=O)OC(C)(C)C (stereo unspecified) | x | x | 0.64 | x | x | x | x | x
Nc1ccc2oc(-c3cccc(Br)c3)nc2c1 | -1 | -1 | 0.69 | x | -2 | x | x | x
C=CCN1c2ccccc2[C@]23CC(C(=O)OC)N(C(=O)NC4CCCC4)C2=NC(C(=O)OC)=C(C(=O)OC)C13 (stereo partly specified) | x | x | 0.74 | x | x | x | x | x
CCN1C(=O)C2C(c3ccc(-c4ccccc4)cc3)N[C@@](Cc3ccccc3)(C(=O)OC)C2C1=O (stereo partly specified) | x | x | 0.7 | x | x | x | x | x
O=C1c2ccccc2C(=O)c2c(O)c(O)cc(O)c21 | 15* | 11 | 0.66 | 12* | -3 | 6 | 9 | 8
CCC(C)C(NC(=O)OC(C)(C)C)c1cn(C(CCCCNC(=O)OC(C)(C)C)C(=O)N2CCN(C(=O)OC(C)(C)C)CC2)nn1 (stereo unspecified) | x | x | 0.67 | x | x | x | x | x
CCn1cc(C(=O)Nc2ncccc2O)c(=O)c2cc(F)c(N3CCN(C(=O)c4ccco4)CC3)cc21 | 64* | 93* | 0.11* | 15* | -5 | 3 | 3 | 86* | AddAB conf=102*;RecBCD counter=4.9*;bact viab count=77*
CCC(=O)NC(c1ccco1)c1cc(Cl)c2cccnc2c1O (stereo unspecified) | 15* | 16* | 0.71 | 13* | 4 | 2 | 4 | 18 | AddAB conf=5;RecBCD counter=11*;bact viab count=1
O=C(NN=Cc1c(O)ccc2ccccc12)c1ccc2c(c1)OCO2 | 21* | 18* | 0.59 | 11* | -11 | 4 | 8 | 5 | AddAB conf=0;RecBCD counter=10*;bact viab count=-5
COC(=O)C1(F)C(=O)NC(=O)NC1OC (stereo unspecified) | x | x | x | 23* | x | 27* | 16 | 47*
CCCCC(=O)NC(c1ccc(C(C)C)cc1)c1ccc2cccnc2c1O (stereo unspecified) | 20* | 17* | 0.69 | 17* | -4 | 9 | 10 | 16 | AddAB conf=18*;RecBCD counter=15*;bact viab count=17
O=C(O)c1ccnc(Cl)c1 | -1 | 1 | 0.65 | 1 | -7 | x | x | x
c1ccc(-c2cc(CSc3nc4ccccc4[nH]3)on2)cc1 | 26* | 24* | 0.7 | 18* | -50 | 12* | 15 | 17 | AddAB conf=23*;RecBCD counter=17*;bact viab count=14
c1ccc(CCc2cn(CC3CCC(C4CCC(Cn5cc(CCc6ccccc6)nn5)O4)O3)nn2)cc1 (stereo unspecified) | x | x | 0.68 | x | x | x | x | x
COC(=O)[C@@]12CCCCN1C(c1ccc(-c3ccc(OC)cc3)c(OC)c1)C1C(=O)N(C)C(=O)C12 (stereo partly specified) | x | x | 0.71 | x | x | x | x | x
C=CCn1c(O)c(N=Nc2ccccc2)c2ccccc21 | -4 | -2 | x | 4 | -1 | x | x | x
O=C(C=Cc1cccs1)Nc1ccc(N2CCOCC2)c(S(=O)(=O)Nc2ccccc2Cl)c1 | x | x | 0.71 | x | x | x | x | x
CCCC(=O)NC(c1ccc(Cl)cc1Cl)c1ccc2cccnc2c1O (stereo unspecified) | 27* | 20* | x | 24* | -1 | 16* | 19 | 25* | AddAB conf=20*;RecBCD counter=20*;bact viab count=19
O=C(NN=Cc1ccco1)C(=O)Nc1cccc(C(F)(F)F)c1 | x | x | x | 2 | x | x | x | x
O=C(Nc1ccccc1Cl)C(Cl)=C(Cl)S(=O)c1ccccc1 (stereo unspecified) | x | x | 0.57 | x | x | x | x | x
CCCNC(=O)c1ccc2c(=O)c(O)c(-c3ccc(C)cc3)[nH]c2c1 | 25* | 23* | x | 21* | -12 | 8 | 11 | 23* | AddAB conf=20*;RecBCD counter=16*;bact viab count=16
COc1cccc(NC(=S)Nc2ccc(F)cc2)c1 | 0 | 1 | 0.7 | 4 | 12 | x | x | x
CC(=O)n1cc(C=NNC(N)=S)c2ccccc21 | x | x | 0.71 | x | x | x | x | x
O=C(CNC(=O)c1ccccc1)N/N=C/c1ccc([N+](=O)[O-])o1 | 23* | 28* | x | 20* | 0 | 15* | 13 | 82* | AddAB conf=98*;RecBCD counter=10*;bact viab count=29*
SMILES | E coli growth-1 | AddAB inh | E coli growth-2 | phage Ecoli inh | Tat export inh | RecBCD conf | Ecoli viability | AddAB counter | others
N#C/C(=C(/O)c1ccc([N+](=O)[O-])o1)c1nc2ccccc2[nH]1 | 13* | 19* | 0.47* | 13* | 5 | 35* | 64* | 101* | AddAB conf=96*;RecBCD counter=63*;bact viab count=98*
CC(=O)NC(c1ccc(C(C)C)cc1)c1ccc2cccnc2c1O (stereo unspecified) | 24* | 20* | x | 23* | 3 | 13* | 16 | 20 | AddAB conf=15*;RecBCD counter=17*;bact viab count=14
C=CCc1cccc(/C=N/NC(=O)CNc2ccccc2OC)c1O | 8 | 13* | x | 14* | 2 | 8 | 9 | 11 | AddAB conf=16*;RecBCD counter=10*;bact viab count=13
CCOc1cccc(/C=N/NC(=O)c2cc(-c3cccn3C)n[nH]2)c1O | 12* | 17* | x | 18* | -11 | 9 | 10 | 15 | AddAB conf=19*;RecBCD counter=21*;bact viab count=20
Nc1nc(N)c2c(ccc3nccc32)[nH]1 | 95* | 93* | x | 96* | 11 | 101* | 103* | 102* | AddAB conf=97*;RecBCD counter=91*;bact viab count=102*
COc1ccc(S(=O)(=O)Nc2cccc3c2OC(CN(C)C(=O)Nc2c(C)noc2C)C(C)CN(C(C)CO)C3=O)cc1 (stereo unspecified) | x | x | 0.62 | x | x | x | x | x
O=C(CSC1=NNC(c2ccccn2)S1)Nc1ccccc1 (stereo unspecified) | 9 | 13* | 0.66 | 11* | -15 | 10 | 13 | 38* | AddAB conf=35*;RecBCD counter=14*;bact viab count=21
O=C1C=C(c2cccc3c2sc2ccccc23)CC(c2ccc(F)cc2)C1 (stereo unspecified) | x | x | 0.69 | x | x | x | x | x
CCC(C)Sc1ccc(C2C3C(=O)N(CC)C(=O)C3[C@]3(C(=O)OC)CCCCN23)cc1 (stereo partly specified) | x | x | 0.77 | x | x | x | x | x
Oc1c(C(c2ccccc2Cl)N2CCCC2)ccc2cccnc12 (stereo unspecified) | 24* | 25* | 0.38* | 16* | 10 | 4 | 6 | 16 | AddAB conf=13*;RecBCD counter=12*;bact viab count=1
O=C(Nc1ccc(Cl)cc1)NN1CCCCCC1 | x | x | 0.62 | 3 | 6 | x | x | x
CN1CCN(c2c(F)cc3c(=O)c(C(=O)O)cn4c3c2OCN4C)CC1 | 99* | 99* | 0.07* | 99* | 138* | 102* | 102* | 103* | AddAB conf=101*;RecBCD counter=100*;bact viab count=101*
